Shown are actives, neighbours in structure and some others; about 3.3% of the full set was active somewhere.
SMARCA2 act – SMARCA2 (BRM) function activators, primary screen, cell-based, luminescence, high throughput; activation, % at 9.1 µM; MG213 cells, MMTV-luciferase reporter, dexamethasone, overnight; hit rate 1% among 370,000; in the data active = activation above about 7.8%;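 note: 0% = vehicle wells and 100% = reference activator wells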
esBAF inh – Bmi1 luciferase reporter increase in mESCs, primary screen, esBAF inhibitor project, mouse ES cells, Bmi1 luciferase knock-in, single point | 24 h; 100% = twice the neutral-well signal | reporter increase, % at 12.5 µM | hit rate 2% among 350,000; in the data active = activation above about 40%;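 note: 0% = median of the plate's neutral control wells and 100% = double that signal; a rise in the Bmi1 reporter signal indicates esBAF inhibition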
Gli-Sufu block – Gli-Sufu pathway antagonists, primary screen, luciferase luminescence, Sufu-KO-LIGHT cells, uHTS; Sufu-KO-LIGHT fibroblasts, Gli luciferase reporter luminescence; inhibition, % at 5 µM; hit rate 0.74% among 340,000;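 active = inhibition above about 55%, limit read from the data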;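 note: 0% = DMSO-treated cells and 100% = wells with medium but no cells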
Jurkat NFkB inh – inhibitors of induced NF-kB luciferase reporter, primary screen, TCR NF-kB activation inhibitor project, cell-based, luminescence, uHTS. Jurkat, PMA/ionomycin-induced NF-kB luciferase reporter. inhibition, % at 4 µM. hit rate 0.53% among 330,000; in the data active = inhibition above about 50%
697 NFkB inh – inhibitors of PMA/ionomycin-induced NF-kB reporter, 697 cells, primary screen, B-cell NF-kB inhibitor project, cell-based, luminescence, uHTS; 697 B-cell NF-kB luciferase reporter, 16 h; inhibition, % at 4 µM; hit rate 0.33% among 330,000; AID 435022, 2010; in the data active = inhibition above about 35%
697 NFkB conf – PMA/ionomycin-induced NF-kB reporter inhibitors, 697 retest, confirmation, B-cell NF-kB inhibitor project, cell-based, luminescence, single concentration. shares compounds with 697 NFkB inh. 697 B-cell NF-kB luciferase, 16 h. inhibition, % at 4 µM. hit rate 35% among 2,000. AID 449746, 2010; in the data active = inhibition mostly above about 28%, no sharp cut-off; inactive = mostly below about 22%
An asterisk follows results filed as active; i = inactive; ? = inconclusive; nt = not tested or not shown.

SMILES | SMARCA2 act | esBAF inh | Gli-Sufu block | Jurkat NFkB inh | 697 NFkB inh | 697 NFkB conf
O=[N+]([O-])c1ccc(Sc2ncccn2)c([N+](=O)[O-])c1 | 3.3 | 4.4 | 11.6 | -1.0 | 40.0* | 21.2
NS(=O)(=O)c1ccc(CCNC(=O)c2ccc(Br)s2)cc1 | -3.7 | nt | -8.4 | -16.9 | 3.3 | nt
Cc1noc(C)c1NC(=O)N(C)C[C@H]1OCCCC[C@@H](C)Oc2ccc(NS(=O)(=O)c3ccc(Cl)cc3)cc2C(=O)N([C@@H](C)CO)C[C@@H]1C | nt | 3.7 | nt | nt | nt | nt
Cc1ccc(NC(=O)c2ccc3c(c2)OCCO3)cc1 | 0.5 | -51.4 | 3.6 | -138.7 | -252.0 | -211.2
Cn1c(=N)n(CC(=O)c2ccc(Cl)c(Cl)c2)c2ccccc21 | -3.7 | -74.3 | 9.4 | -76.9 | -439.3 | -414.0
COCCN1C(=O)/C(=C/c2ccc(Oc3ccc([N+](=O)[O-])cn3)c(OC)c2)SC1=Nc1ccccc1 | 1.0 | -1.6 | 6.2 | 29.6 | 49.5* | 24.4
CO[C@@H]1CN(C)C(=O)c2ccc(NC(=O)C3CCOCC3)cc2OC[C@@H](C)N(CC2CCCCC2)C[C@H]1C | nt | 1.9 | nt | nt | nt | nt
C[C@H]1CN([C@@H](C)CO)C(=O)c2cc(NC(=O)NC3CCCCC3)ccc2O[C@@H]1CN(C)C(=O)Nc1ccc(F)cc1 | nt | 1.6 | nt | nt | nt | nt
COCC(=O)N1[C@H](CO)[C@@H]2c3ccccc3N(C(=O)c3ccccc3)C[C@@H]21 | nt | -11.5 | nt | nt | nt | nt
COc1ccccc1/C=C1\SC(=S)N(CCC(=O)Nc2cccc(O)c2)C1=O | -1.0 | -5.4 | 20.2 | -12.4 | 35.2* | 31.1*
CCCNC(=O)C[C@@H]1C[C@H]2c3cc(NC(=O)CC4CC4)ccc3O[C@H]2[C@H](CO)O1 | nt | 2.6 | nt | nt | nt | nt
CCCn1c(N)nc2ccccc21 | 0.5 | -1.5 | 3.0 | 10.9 | 17.1 | nt
COc1ccc(S(=O)(=O)Nc2ccc3c(c2)C(=O)N([C@H](C)CO)C[C@H](C)[C@H](CN(C)S(C)(=O)=O)O3)cc1 | nt | -0.3 | nt | nt | nt | nt
Cc1ncc(S(=O)(=O)c2ccc(Cl)cc2)c(-c2ccccc2)n1 | 0.3 | -11.1 | 4.2 | 2.8 | 39.7* | 7.8
O=C(C[C@@H]1CC[C@H]2[C@@H](COC[C@@H](O)CN2C(=O)c2cnccn2)O1)NCc1ccc(F)cc1 | nt | -0.6 | nt | nt | nt | nt
CN(Cc1c(F)cccc1Cl)C(=O)c1cccc(S(=O)(=O)N2CCN(Cc3ccccc3)CC2)c1 | -1.1 | 1.6 | 7.7 | nt | nt | nt
Cc1nc2c(ccc3nc(NC(=O)c4ccc5c(c4)OCCO5)sc32)s1 | 7.6 | 6.9 | -106.5 | -115.7 | -254.9 | -222.9
Cc1ccc(-n2ncc3c2CCCC3NC(=O)c2ccoc2)cc1C (stereo not given) | 1.7 | -0.2 | 6.0 | 7.6 | -14.7 | nt
CCCNC(=O)NCCC12CC3CC(CC(C3)C1)C2 | 2.1 | 17.0 | -13.2 | -24.6 | -23.6 | nt
O=C(Oc1ccnc2cc(Cl)ccc12)N1CCCCCC1 | -1.3 | 12.0 | -22.7 | 15.1 | 38.0* | 13.8
COc1cc2c(c(OC)c1OC)-c1ccc(SC)c(=O)cc1C(NC=O)CC2 (stereo not given) | 1.2 | nt | 46.8 | nt | nt | nt
CCC(=O)c1coc2ccc(O)cc12 | 2.2 | nt | 0.1 | -12.7 | 8.1 | nt
Cc1cccc(Nc2nc(-c3ccc(F)cc3)cs2)n1 | 3.0 | ? | -63.6 | -129.0 | -209.8 | nt
O=C(Nc1cccc(Cl)c1)N1C[C@H]2[C@@H](c3ccccc31)[C@H](CO)N2Cc1ccccc1Cl | nt | 7.2 | nt | nt | nt | nt
Cn1c(=O)n(C)c2cc(/C=C3/NC(=O)N(Cc4ccccc4)C3=O)ccc21 | 0.5 | 3.8 | 22.5 | 11.3 | 46.8* | 26.6*
CNC[C@@H]1Oc2cc(C#CC(C)(C)O)ccc2S(=O)(=O)N([C@H](C)CO)C[C@H]1C | nt | -3.5 | nt | nt | nt | nt
N#CC1=C(S)N(c2ccccc2)C(c2cccs2)NC1=O (stereo not given) | 1.4 | -7.2 | 11.8 | -1.6 | 11.8 | nt
C[C@@H]1CN([C@@H](C)CO)C(=O)c2cc(C#CCN(C)C)cnc2O[C@@H]1CN(C)C | nt | 0.5 | nt | nt | nt | nt
COc1ccc(NC(=S)Nc2ccc(OC)cc2OC)c(OC)c1 | 0.5 | nt | -4.9 | 3.5 | -1.5 | nt

Bioassay records (PubChem)
